These results are taken from PubChem BioAssay (Tox21).

“And” between values parts separate entries of the source, which are not always exact repeats. Equal values may be shown once. Inconclusive results are not listed. A call without a number means that no potency is given here. The source made the active and inactive calls. The call rests on the fitted dose curve; in most records, active means well fitted cell-killing curve with a large enough effect in the repeat runs; inconclusive means weak or mixed curves; inactive means no such curve, though single readings can be large or run the other way.
Potency means the concentration at half of the fitted maximal effect.

The experiment in a line: qHTS assay to identify small molecule antagonists of the peroxisome proliferator-activated receptor delta (PPARd) signaling pathway - cell viability counter screen (AID 743213). Further: nearly all actives have a fitted effect of over 50% in size. The note with it: PPARd-bla HEK293H viability, CellTiter-Glo luminescence, 17 h; series mostly up to 62 µM. An excerpt: U.S. Tox21 Program National Center for Advancing Translational Sciences [NCATS] NIH Chemical Genomics Center [NCGC] U.S. Environmental Protection Agency [EPA] National Institutes of Environmental Health Sciences [NIEHS] National Toxicology Program [NTP] U.S. Food and Drug Administration [FDA] Tox21 Assay Overview: The peroxisome proliferator-activated receptors (PPARs) are lipid-activated transcription factors of the nuclear receptor superfamily with three distinct subtypes namely PPAR alpha, PPAR delta (PPARd) and PPAR gamma. All these subtypes heterodimerizes with Retinoid X receptor (RXR) and have different physiological functions. […] To identify the compounds that inhibit PPAR-delta signaling, GeneBLAzer PPAR delta UAS-bla HEK293H cell line (Invitrogen, Carlsbad, CA, USA) containing a beta-lactamase reporter gene under the control of an Upstream Activator Sequence (UAS) was used to screen the Tox21 compound library. The cytotoxicity of the Tox21 compound library against the PPARd-bla cell line was tested in parallel by measuring the cell viability using CellTiter-Glo assay (Promega, Madison, WI) in the same wells.
Tox21 Assay Protocol Summary: PPARd-bla cells were dispensed at 3000 cells/5uL/well in 1536-well black wall/clear bottom plates using a Multidrop Combi (Thermo Fisher Scientific, Waltham, MA) dispenser. After the assay plates were incubated at 37 C and 5% CO2 for 5 h, 23 nL of compounds dissolved in DMSO, positive controls or DMSO only was transferred to the assay plate by a Pintool station (Kalypsys, San Diego, CA), followed by addition of 1ul L165041 (300 nM, final concentration in the wells). The assay plates were incubated at 37 C for 17 h, and then 1 uL of LiveBLAzerTM B/G FRET substrate was added using a Bioraptr Flying Reagent Dispenser (FRD) workstation (Beckman Coulter, Indianapolis, IN, USA). The assay plates were incubated at room temperature for 2 h and fluorescence intensity was measured by an Envision plate reader (PerkinElmer, Shelton, CT). For cell viability readout that measures cytotoxicity, 3 ul/well of CellTiter-Glo reagent was added into the assay plates using a Bioraptr FRD. After 30 min incubation at room temperature, the luminescence intensity in the plates was measured using a ViewLux plate reader (PerkinElmer).
`COC(=O)c1ccccc1S(=O)(=O)NC(=O)Nc1nc(C)nc(OC)n1`: the Potency result is “inactive”.

As for `CCCCCCCc1ccc(O)cc1`, the Potency entry was “inactive”.

Turning to `CCC1COC(Cn2cncn2)(c2ccc(Cl)cc2Cl)O1` (stereo not given), the Potency entry is “inactive”.

On to `O=C1C2(Cl)C3(Cl)C4(Cl)C(Cl)(Cl)C5(Cl)C3(Cl)C1(Cl)C5(Cl)C24Cl` (stereo not given), for which the Potency was 54 µM (active).

Take `CCn1cc[n+](C)c1` (tested in a mixture with another compound): the Potency entry is “inactive”.

`O.O.O.O.O.O.O=S(=O)([O-])[O-].[Ni+2]`: the Potency entry is “inactive”.

For the compound `CCCCC(CC)COC(=O)OOC(C)(C)C` (stereo not given), the Potency result was “inactive”.

On to `[O]=[Cr](=[O])([OH])[O][Cr](=[O])(=[O])[OH]`, for which the Potency is 7.83 µM (active) and 21.8 µM (active).

On to `C#CCC1=C(C)C(OC(=O)C2C(C=C(C)C)C2(C)C)CC1=O` (stereo not given), for which the Potency result was “inactive”.

Regarding `CN(C)CCc1c[nH]c2ccccc12`, the Potency entry was “inactive”.

As for `COCCC#N`, the Potency result was “inactive”.

In the case of `CC(C)N(C(=O)SC/C(Cl)=C/Cl)C(C)C`, the Potency entry is “inactive”.

As for `C=CCBr`, the Potency entry was “inactive”.

Consider `N#Cc1c2ccccc2cc2ccccc12`, for which the Potency entry is “inactive”.

As to `CC(Cc1ccc2c(c1)OCO2)NO` (stereo not given), the Potency result is “inactive”.

On to `O=C1C(Cl)=C(Cl)C(=O)C(Cl)=C1Cl`, for which the Potency is 13.8 µM (active).

Take `CCOP(=S)(OCC)Oc1cc(C)nc(N(CC)CC)n1`: the Potency entry was “inactive”.

As for `CC(C)c1c(CN(C)C(C)Cc2ccccc2)n(C)n(-c2ccccc2)c1=O` (stereo not given), the Potency was 13.3 µM (active).

`CSC1=N[C@@](C)(c2ccccc2)C(=O)N1Nc1ccccc1`: the Potency result was “inactive”.

As for `O=C(O)CCCCCCNC1c2ccccc2CCc2ccccc21`, the Potency entry is “inactive”.

As for `O.O.O.O=C([O-])[C@H]([O-])[C@@H]([O-])C(=O)[O-].O=C([O-])[C@H]([O-])[C@@H]([O-])C(=O)[O-].[K+].[K+].[Sb+3].[Sb+3]`, the Potency result is “inactive”.

In the case of `COc1cnc(OC)n2nc(NS(=O)(=O)c3c(OCC(F)F)cccc3C(F)(F)F)nc12`, the Potency result was “inactive”.

As for `C=C(C)C(=O)[O][Sn]([CH2]CCC)([CH2]CCC)[CH2]CCC`, the Potency is 1.55 µM (active).

Turning to `Cc1ccc2cc3c(ccc4ccccc43)c3c2c1CC3`, the Potency result is “inactive”.

For `CNC(C)(C)Cc1ccccc1`, the Potency result is “inactive”.

As to `CCC(C)c1cccc(C(C)CC)c1O` (stereo not given), the Potency entry is “inactive”.

For `CSSC`, the Potency entry was “inactive”.

Take `Cc1c([N+](=O)[O-])cc2c(c1[N+](=O)[O-])C(C)(C)CC2(C)C`: the Potency entry was “inactive”.

Regarding `O=S(=O)(NS(=O)(=O)C(F)(F)F)C(F)(F)F`, the Potency entry was “inactive”.

Turning to `CCCCn1cc[n+](C)c1.[Cl][Fe-]([Cl])([Cl])[Cl]`, the Potency entry is “inactive”.

For the compound `COC(=O)C(C)N(C(=O)c1ccco1)c1c(C)cccc1C` (stereo not given), the Potency entry is “inactive”.

As to `CC(=O)[O][Sn]([c]1ccccc1)([c]1ccccc1)[c]1ccccc1`, the Potency was 0.275 µM (active).

As for `CCc1cccc(C)c1N(C(=O)CCl)[C@@H](C)COC`, the Potency result was “inactive”.

For the compound `c1csc(-c2ccc(-c3cccs3)s2)c1`, the Potency result was “inactive”.

Turning to `CC(=O)O.CC(=O)O.CC(=O)O.CC(=O)O.CC(=O)O.CC(=O)O.CC(=O)O.O.O.[Cr].[Cr].[Cr]`, the Potency entry is “inactive”.

For the compound `COc1c2c(cc3c1OCO3)CCN(C)C2`, the Potency result is “inactive”.

`COP(=S)(NC(C)C)Oc1ccc(C)cc1[N+](=O)[O-]` (stereo not given): the Potency result was “inactive”.

In the case of `CC(=O)[O-].CC(=O)[O-].[Co+2]`, the Potency result was “inactive”.

Turning to `CC(O)C(=O)[O][Hg][c]1ccccc1` (stereo not given), the Potency is 1.95 µM (active).

As to `C=CC(=C)C`, the Potency result was “inactive”.
